Experimental data from ChEMBL document CHEMBL2218924, “A broad activity screen in support of a chemogenomic map for kinase signalling research and drug discovery” (Biochem J, 2013).

Columns and labels:
[1] = target: Calcium/calmodulin-dependent protein kinase type 1 (Homo sapiens) (UniProt Q14012); settings: at 1 µM
[2] = target: Calcium/calmodulin-dependent protein kinase type 1 (Homo sapiens) (UniProt Q14012); settings: at 10 µM
[3] = target: Calcium/calmodulin-dependent protein kinase type II subunit beta (Homo sapiens) (UniProt Q13554); settings: at 1 µM
[4] = target: Calcium/calmodulin-dependent protein kinase type II subunit beta (Homo sapiens) (UniProt Q13554); settings: at 10 µM
[5] = target: Calcium/calmodulin-dependent protein kinase type II subunit gamma (Homo sapiens) (UniProt Q13555); settings: at 1 µM
[6] = target: Calcium/calmodulin-dependent protein kinase type II subunit gamma (Homo sapiens) (UniProt Q13555); settings: at 10 µM
[7] = target: Calcium/calmodulin-dependent protein kinase type II subunit delta (Homo sapiens) (UniProt Q13557); settings: at 1 µM
[8] = target: Calcium/calmodulin-dependent protein kinase type II subunit delta (Homo sapiens) (UniProt Q13557); settings: at 10 µM
[9] = target: T1, Calcium/calmodulin-dependent protein kinase type IV (Homo sapiens) (UniProt Q16566); settings: at 1 µM
T1 sequence (whole entry): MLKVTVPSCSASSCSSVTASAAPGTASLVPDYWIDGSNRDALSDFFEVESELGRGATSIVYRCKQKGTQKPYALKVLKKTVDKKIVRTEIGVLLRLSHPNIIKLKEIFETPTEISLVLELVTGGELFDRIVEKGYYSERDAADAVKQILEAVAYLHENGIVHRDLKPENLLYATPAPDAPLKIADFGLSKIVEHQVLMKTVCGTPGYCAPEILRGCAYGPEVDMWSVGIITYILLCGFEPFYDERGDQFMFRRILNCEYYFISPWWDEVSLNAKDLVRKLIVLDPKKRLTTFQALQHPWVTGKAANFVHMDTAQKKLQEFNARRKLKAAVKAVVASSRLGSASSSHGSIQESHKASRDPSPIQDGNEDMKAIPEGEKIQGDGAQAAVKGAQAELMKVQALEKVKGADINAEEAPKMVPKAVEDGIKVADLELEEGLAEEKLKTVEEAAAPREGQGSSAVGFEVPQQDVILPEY

[10] = target: T1, Calcium/calmodulin-dependent protein kinase type IV (Homo sapiens); settings: at 10 µM
[11] = target: Death-associated protein kinase 1 (Homo sapiens) (UniProt P53355); settings: at 10 µM
[12] = target: Death-associated protein kinase 2 (Homo sapiens) (UniProt Q9UIK4); settings: at 1 µM
[13] = target: Death-associated protein kinase 2 (Homo sapiens) (UniProt Q9UIK4); settings: at 10 µM
[14] = target: T2, Serine/threonine-protein kinase DCLK2 (Homo sapiens) (UniProt Q8N568); settings: at 1 µM
T2 sequence (whole entry): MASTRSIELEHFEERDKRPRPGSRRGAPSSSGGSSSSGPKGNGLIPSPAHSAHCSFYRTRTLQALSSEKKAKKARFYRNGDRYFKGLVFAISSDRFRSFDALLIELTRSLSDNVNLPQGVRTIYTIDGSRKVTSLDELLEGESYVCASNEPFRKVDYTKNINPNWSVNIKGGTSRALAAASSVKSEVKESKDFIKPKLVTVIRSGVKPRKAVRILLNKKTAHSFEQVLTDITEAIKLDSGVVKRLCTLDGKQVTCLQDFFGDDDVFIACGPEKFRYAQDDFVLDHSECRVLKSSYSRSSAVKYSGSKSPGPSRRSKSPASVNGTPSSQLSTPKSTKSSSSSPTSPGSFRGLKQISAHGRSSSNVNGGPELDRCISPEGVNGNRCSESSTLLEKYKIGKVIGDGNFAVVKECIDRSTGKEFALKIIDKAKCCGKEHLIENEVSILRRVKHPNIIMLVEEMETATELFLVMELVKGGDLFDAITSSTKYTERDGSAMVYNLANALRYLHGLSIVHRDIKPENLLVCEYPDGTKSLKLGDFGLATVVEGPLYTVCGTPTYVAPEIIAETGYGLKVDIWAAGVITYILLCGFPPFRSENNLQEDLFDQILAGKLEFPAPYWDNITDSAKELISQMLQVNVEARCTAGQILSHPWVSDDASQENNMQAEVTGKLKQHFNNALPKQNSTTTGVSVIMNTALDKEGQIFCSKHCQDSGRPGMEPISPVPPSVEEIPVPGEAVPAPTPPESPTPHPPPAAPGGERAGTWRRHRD

[15] = target: T2, Serine/threonine-protein kinase DCLK2 (Homo sapiens); settings: at 10 µM
[16] = target: T3, Discoidin domain-containing receptor 2 (Homo sapiens) (UniProt Q16832); settings: at 1 µM
T3 sequence (whole entry): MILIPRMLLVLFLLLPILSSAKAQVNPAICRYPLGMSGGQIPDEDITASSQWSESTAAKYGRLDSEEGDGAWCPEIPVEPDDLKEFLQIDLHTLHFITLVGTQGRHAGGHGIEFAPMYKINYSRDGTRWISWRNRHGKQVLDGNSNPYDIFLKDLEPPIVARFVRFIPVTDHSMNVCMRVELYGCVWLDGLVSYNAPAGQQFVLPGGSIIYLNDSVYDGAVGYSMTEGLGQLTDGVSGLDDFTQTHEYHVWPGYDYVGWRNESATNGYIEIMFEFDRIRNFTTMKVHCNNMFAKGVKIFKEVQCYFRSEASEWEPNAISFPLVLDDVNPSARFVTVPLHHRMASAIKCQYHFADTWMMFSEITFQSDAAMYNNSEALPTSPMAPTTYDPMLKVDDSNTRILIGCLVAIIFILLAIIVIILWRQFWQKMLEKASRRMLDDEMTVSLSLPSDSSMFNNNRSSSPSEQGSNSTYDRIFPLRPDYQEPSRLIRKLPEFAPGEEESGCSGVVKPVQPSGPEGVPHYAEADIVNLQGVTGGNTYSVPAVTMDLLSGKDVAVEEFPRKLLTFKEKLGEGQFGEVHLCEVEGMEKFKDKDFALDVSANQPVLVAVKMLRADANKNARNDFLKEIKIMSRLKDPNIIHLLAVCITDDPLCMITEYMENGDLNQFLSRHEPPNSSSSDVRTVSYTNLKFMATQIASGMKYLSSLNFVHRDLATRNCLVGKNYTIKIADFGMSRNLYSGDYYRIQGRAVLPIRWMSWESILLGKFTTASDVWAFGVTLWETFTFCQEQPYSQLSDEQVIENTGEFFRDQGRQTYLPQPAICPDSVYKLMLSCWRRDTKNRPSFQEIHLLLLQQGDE

[17] = target: T3, Discoidin domain-containing receptor 2 (Homo sapiens); settings: at 10 µM
[18] = target: T4, Myotonin-protein kinase (Homo sapiens) (UniProt Q09013); settings: at 1 µM
T4 sequence (whole entry): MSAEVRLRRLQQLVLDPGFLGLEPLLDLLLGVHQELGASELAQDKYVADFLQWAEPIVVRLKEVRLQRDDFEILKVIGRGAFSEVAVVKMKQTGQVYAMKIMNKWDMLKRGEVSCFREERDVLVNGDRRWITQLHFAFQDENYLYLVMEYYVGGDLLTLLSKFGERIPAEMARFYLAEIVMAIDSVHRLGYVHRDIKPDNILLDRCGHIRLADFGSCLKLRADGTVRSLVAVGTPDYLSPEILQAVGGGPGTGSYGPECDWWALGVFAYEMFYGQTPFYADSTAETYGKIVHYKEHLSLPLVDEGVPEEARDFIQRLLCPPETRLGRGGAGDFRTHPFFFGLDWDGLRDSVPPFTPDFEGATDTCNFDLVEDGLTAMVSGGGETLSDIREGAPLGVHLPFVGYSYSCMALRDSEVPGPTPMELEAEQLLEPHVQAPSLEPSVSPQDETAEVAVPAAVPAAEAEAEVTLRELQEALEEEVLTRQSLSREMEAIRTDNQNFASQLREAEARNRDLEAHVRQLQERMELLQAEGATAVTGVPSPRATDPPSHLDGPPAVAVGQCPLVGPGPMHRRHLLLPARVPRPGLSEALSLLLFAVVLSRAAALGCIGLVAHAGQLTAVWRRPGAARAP

[19] = target: T4, Myotonin-protein kinase (Homo sapiens); settings: at 10 µM
[20] = target: T5, Serine/threonine-protein kinase 17A (Homo sapiens) (UniProt Q9UEE5); settings: at 1 µM
T5 sequence (whole entry): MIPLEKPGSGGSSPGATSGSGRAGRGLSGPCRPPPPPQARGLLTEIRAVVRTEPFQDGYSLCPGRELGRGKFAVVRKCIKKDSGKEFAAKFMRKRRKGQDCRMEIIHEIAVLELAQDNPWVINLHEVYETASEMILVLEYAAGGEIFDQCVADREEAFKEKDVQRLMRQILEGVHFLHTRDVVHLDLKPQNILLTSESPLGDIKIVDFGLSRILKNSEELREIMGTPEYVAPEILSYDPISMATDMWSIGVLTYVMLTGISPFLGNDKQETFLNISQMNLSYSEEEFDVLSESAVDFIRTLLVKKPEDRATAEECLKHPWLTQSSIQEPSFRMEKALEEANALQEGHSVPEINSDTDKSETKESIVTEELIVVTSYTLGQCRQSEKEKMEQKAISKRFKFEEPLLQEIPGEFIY

Calcium/calmodulin-dependent protein kinase type II subunit gamma (Homo sapiens), sequence (Q13555 whole entry): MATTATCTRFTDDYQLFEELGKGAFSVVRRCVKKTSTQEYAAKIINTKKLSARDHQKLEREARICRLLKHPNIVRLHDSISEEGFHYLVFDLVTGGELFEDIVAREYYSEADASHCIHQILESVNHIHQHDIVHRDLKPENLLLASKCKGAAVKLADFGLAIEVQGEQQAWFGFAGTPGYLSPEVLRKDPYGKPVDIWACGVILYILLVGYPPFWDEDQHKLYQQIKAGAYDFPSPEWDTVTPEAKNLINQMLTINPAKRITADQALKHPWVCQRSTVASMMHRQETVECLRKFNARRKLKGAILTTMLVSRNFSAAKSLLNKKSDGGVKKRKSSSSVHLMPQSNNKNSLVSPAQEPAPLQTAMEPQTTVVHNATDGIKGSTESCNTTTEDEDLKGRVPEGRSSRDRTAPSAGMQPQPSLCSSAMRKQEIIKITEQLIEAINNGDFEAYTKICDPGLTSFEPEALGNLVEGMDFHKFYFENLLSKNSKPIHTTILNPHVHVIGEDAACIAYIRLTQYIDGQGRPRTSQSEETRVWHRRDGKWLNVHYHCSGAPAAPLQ
Calcium/calmodulin-dependent protein kinase type II subunit delta (Homo sapiens), sequence (Q13557 whole entry): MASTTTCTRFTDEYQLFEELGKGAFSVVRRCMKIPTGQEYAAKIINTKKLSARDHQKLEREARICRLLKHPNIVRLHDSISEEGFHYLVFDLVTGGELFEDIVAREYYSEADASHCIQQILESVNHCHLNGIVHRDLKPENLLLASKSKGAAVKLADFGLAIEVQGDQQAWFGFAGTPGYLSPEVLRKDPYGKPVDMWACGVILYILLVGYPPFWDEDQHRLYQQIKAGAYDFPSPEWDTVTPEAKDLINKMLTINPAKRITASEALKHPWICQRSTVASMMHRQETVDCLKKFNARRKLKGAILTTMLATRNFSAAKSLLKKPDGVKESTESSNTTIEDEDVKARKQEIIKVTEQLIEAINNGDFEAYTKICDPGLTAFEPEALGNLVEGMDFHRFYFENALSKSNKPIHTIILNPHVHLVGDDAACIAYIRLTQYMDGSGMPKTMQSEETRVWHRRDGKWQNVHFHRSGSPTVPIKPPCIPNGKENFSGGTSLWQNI
Death-associated protein kinase 2 (Homo sapiens), sequence (Q9UIK4 whole entry, looked up): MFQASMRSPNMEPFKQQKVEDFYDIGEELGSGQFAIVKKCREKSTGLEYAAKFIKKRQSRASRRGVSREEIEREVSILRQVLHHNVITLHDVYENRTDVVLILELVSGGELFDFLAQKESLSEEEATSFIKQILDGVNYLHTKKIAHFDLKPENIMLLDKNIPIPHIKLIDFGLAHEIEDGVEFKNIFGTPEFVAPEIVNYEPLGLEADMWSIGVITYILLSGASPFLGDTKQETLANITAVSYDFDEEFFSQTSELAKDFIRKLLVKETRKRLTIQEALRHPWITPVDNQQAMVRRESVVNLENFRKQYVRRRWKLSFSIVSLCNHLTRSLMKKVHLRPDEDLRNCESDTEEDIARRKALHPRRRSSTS
Calcium/calmodulin-dependent protein kinase type II subunit beta (Homo sapiens), sequence (Q13554 whole entry): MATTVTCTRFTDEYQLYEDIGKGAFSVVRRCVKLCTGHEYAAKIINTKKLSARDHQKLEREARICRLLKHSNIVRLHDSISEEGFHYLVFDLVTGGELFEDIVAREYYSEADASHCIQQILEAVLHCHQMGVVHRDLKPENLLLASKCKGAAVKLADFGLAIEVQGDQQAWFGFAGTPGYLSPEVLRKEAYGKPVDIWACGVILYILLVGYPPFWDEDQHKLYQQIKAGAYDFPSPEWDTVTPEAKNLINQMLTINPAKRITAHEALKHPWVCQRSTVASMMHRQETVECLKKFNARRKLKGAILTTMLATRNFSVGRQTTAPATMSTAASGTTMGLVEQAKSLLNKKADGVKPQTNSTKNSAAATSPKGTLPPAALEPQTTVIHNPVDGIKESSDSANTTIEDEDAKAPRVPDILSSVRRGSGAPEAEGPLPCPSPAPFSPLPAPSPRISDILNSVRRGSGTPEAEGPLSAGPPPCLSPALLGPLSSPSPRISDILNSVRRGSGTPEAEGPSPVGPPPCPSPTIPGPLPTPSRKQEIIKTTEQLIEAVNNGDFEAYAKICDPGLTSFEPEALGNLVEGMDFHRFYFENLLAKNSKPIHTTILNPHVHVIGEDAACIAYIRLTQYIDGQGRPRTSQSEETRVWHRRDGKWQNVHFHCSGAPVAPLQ
Calcium/calmodulin-dependent protein kinase type 1 (Homo sapiens), sequence (Q14012 whole entry, looked up): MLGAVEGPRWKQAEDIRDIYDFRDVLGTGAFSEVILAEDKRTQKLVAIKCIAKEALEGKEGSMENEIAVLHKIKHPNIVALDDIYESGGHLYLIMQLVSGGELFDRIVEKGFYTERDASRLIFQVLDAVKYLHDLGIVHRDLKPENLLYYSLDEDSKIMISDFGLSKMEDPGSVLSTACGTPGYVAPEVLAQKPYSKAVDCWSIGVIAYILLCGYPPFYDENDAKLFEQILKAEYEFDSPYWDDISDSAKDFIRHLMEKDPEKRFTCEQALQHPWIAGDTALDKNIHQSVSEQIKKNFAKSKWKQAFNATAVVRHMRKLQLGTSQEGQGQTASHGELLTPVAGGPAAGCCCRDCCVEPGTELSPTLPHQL
Death-associated protein kinase 1 (Homo sapiens), sequence (P53355 whole entry, looked up): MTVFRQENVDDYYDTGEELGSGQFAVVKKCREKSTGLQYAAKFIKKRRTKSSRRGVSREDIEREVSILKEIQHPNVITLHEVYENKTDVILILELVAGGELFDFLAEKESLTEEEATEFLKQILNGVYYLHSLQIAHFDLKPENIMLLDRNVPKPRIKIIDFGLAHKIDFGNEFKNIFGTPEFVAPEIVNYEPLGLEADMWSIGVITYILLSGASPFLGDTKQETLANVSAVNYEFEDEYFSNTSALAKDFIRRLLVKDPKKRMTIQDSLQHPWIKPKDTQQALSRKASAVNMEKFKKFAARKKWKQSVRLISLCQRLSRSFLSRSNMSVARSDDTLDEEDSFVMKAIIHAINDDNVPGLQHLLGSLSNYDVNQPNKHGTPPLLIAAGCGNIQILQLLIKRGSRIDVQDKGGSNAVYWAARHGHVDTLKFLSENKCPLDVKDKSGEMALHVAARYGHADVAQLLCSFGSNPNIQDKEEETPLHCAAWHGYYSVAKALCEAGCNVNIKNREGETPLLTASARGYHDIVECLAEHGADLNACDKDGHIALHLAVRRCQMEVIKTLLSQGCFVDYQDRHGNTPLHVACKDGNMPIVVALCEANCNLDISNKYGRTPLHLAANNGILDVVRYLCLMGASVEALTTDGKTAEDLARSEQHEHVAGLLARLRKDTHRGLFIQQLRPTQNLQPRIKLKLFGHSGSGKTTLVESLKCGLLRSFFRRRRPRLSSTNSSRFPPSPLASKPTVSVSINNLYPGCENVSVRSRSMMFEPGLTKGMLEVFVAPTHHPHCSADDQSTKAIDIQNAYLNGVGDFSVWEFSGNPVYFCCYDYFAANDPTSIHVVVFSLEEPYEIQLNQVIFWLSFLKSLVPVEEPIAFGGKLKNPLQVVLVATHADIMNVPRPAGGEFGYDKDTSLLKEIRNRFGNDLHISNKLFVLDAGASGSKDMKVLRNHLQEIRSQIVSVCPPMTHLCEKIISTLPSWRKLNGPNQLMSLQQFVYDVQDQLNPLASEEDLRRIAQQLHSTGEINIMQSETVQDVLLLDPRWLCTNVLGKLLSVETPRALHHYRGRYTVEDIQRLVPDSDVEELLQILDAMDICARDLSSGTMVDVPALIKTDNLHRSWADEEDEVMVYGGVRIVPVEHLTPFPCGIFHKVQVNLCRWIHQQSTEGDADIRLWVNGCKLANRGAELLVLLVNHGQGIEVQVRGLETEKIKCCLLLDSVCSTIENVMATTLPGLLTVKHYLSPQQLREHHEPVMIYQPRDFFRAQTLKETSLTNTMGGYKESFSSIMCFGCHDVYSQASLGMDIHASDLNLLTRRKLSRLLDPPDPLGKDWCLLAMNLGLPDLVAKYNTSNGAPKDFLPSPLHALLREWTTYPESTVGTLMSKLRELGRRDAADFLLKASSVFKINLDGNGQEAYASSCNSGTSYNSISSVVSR

Structure (SMILES)	residual activity [1] [%]	residual activity [2] [%]	residual activity [3] [%]	residual activity [4] [%]	residual activity [5] [%]	residual activity [6] [%]	residual activity [7] [%]	residual activity [8] [%]	residual activity [9] [%]	residual activity [10] [%]	residual activity [11] [%]	residual activity [12] [%]	residual activity [13] [%]	residual activity [14] [%]	residual activity [15] [%]	residual activity [16] [%]	residual activity [17] [%]	residual activity [18] [%]	residual activity [19] [%]	residual activity [20] [%]
O=C(O)c1ccc2c3c1cccc3c(=O)n1c3ccccc3nc21	108	117	88	51	88	31	80	31	94	21	47	31	1	117	68	99	101	92	83	42
Cc1nc2cc3nc(-c4cccs4)cnc3cc2n1C	109	107	100	93	103	84	106	85	129	101	86	105	108	115	108	111	93	113	117	64
COc1ccc(OC)c2c(=S)c3ccccc3[nH]c12	96	77	92	54	90	54	95	62	100	84	93	106	95	101	67	99	103	120	87	94
O=C1Nc2cc(Br)ccc2/C1=C1/Nc2ccccc2/C1=N\O	59	12	15	8	3	2	1	2	59	73	46	50	26	89	76	74	37	110	84	8
O=Nc1c(-c2c(O)[nH]c3ccccc23)[nH]c2ccccc12	72	21	33	11	12	1	10	2	66	10	67	73	23	119	74	94	87	109	83	6
COc1cc2ncnc(Nc3ccc(Oc4ccccc4)cc3)c2cc1OC	102	76	88	84	102	102	105	111	103	104	106	99	118	82	252	113	103	98	139	81
